Screening results (PubChem BioAssay)
Most compounds without a hit are left out; they make up all but 3.9% or so of the library.
D1 potentiator = human D1 dopamine receptor positive modulation | P21728 | HEK293 TREx D1 cells, calcium flux, dopamine EC20 potentiation | potentiation, % at 10 µM | 360,000 tested, 0.036% active | AID 504651; in the data active = potentiation above about 30%
USP2a block = USP2a (human) protease inhibition; O75604; USP2 core, Ub-CHOP2 coupled fluorogenic reporter, 485/531; Potency, µM (series often up to 38.3 µM), hits mostly inhibitors; 330,000 tested, 0.01% active
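USP2 core (10nM final) preincubated 30min RT with compound in 20mM Tris-HCl pH 8.0, 2mM CaCl2, 2mM beta-mercaptoethanol, 0.05% CHAPS; 25nM Ub-CHOP2 plus 25nM reporter substrate added, fluorescence (Ex485/Em531) read after 60min.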
D1 antag = antagonists of human D1 dopamine receptor. activity change, negative = inhibition, % at 10 µM. P21728. HEK293 TREx D1 cells, calcium flux, dopamine EC80; hits give low values. 360,000 tested, 3.2% active; in the data active = activity change below about -30%
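Inducible Hek293 Trex D1 cells (tetracycline, overnight, 30 C). Calcium dye 30–90 min RT. Antagonist mode: EC80 dopamine added after 180 s compound read.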
GALK inhibitor = galactokinase (human) inhibition; Purified GALK, Kinase-Glo residual ATP luminescence; Potency, µM (doses to about 57.5 µM), most hits filed as inhibitors; AID 1868; 270,000 tested, 0.007% active; P51570
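ATP-depletion format; final 35 uM ATP, 100 uM D-galactose, 5 nM enzyme; pH 8.0 HEPES/Mg2+ buffer; 60 min RT; luminescence read 10 min after detection reagent.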
Eya2 inh = inhibitors of human Eya2 phosphatase activity; O00167; recombinant Eya2, OMFP fluorescence dephosphorylation (OMFP is methylfluorescein phosphate); Potency, µM (series often up to 76.9 µM), most hits filed as inhibitors; 330,000 tested, 0.006% active
Target sequence (O00167 whole entry, looked up): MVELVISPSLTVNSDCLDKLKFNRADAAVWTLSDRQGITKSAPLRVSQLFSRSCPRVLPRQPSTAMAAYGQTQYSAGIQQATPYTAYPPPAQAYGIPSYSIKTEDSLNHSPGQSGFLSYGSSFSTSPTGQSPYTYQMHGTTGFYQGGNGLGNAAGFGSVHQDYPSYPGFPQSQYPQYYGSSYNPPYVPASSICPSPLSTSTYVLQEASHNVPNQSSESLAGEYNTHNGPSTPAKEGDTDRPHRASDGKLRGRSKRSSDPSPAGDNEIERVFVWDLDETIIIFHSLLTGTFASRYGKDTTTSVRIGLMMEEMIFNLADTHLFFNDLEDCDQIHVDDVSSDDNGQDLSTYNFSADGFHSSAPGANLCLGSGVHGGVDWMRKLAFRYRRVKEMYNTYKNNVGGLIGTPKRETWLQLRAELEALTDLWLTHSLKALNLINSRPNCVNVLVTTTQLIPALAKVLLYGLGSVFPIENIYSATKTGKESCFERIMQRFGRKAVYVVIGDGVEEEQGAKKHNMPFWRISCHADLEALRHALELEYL
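Eya2 protein (added as 0.2 uM solution) was preincubated with compound for 10 min at ambient temperature in 50 mM HEPES pH 7.5, 50 mM NaCl, 5 uM MgCl2, 0.05% BSA, 1 mM DTT. OMFP (added at 50 uM) then reacted 10 min; fluorescence read at 485/525 nm.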
D1 ag = human D1 receptor agonism; HEK293 T-REx D1 cells, calcium flux, agonist mode; 360,000 tested, 1% active; activation, % at 2 µM; P21728; in the data active = activation above about 30%
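Agonism was scored from calcium flux recorded over 180 s (1 read/s) after pintool compound addition, following a 10-cycle baseline. Cells were inducible force-coupled HEK293 TREx D1, plated overnight at 30 C and loaded with no-wash calcium dye.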
Of the large screens only hits and unclear results are named; the others gave an inactive call; ! = repeats disagree. Unless noted, calls follow the shape of the dose curve; as a rule, active = well fitted inhibition curve with a large enough effect; inconclusive = small, poorly fitted or top-dose-only effect, or effect the other way; inactive = flat fitted curve, though single readings scatter.

COc1cccc(N(CC(=O)NC(C)(C)C)C(=O)C2CSC(=O)C2)c1 (configuration not stated)	none
CCCn1c(=N)n(CC(O)COc2ccc(C)cc2)c2ccccc21 (configuration not stated)	none
CN1CCN(c2ccc(NC(=O)COc3ccc4ccccc4c3)cc2)CC1	D1 antag -39
Cc1cc(C)c2c(n1)SCCN2C(=O)Nc1ccc(C(=O)Nc2cc(Cl)ccc2C)cc1	D1 antag -33 (no result: USP2a block, GALK inhibitor, Eya2 inh)
COC(=O)c1ccc(COC(=O)C(NC(=O)Cc2ccccc2)C(C)C)cc1 (configuration not stated)	D1 antag -32.4 (no result: GALK inhibitor)
COc1cccc(-c2nnc(NC(=O)c3ccc(Cl)s3)o2)c1	D1 antag -36, D1 ag 73 (no result: GALK inhibitor)
O=C(NCCc1nc2ccccc2n1Cc1ccc(F)cc1)c1ccco1	none (no result: USP2a block, GALK inhibitor, Eya2 inh)
CCOCCCNC(=O)C(c1ccc(OC)cc1)N(Cc1cccs1)C(=O)c1ccc(NC(C)=O)cc1 (configuration not stated)	none (no result: USP2a block, GALK inhibitor, Eya2 inh)
COc1ccc(-c2[nH]ncc2CN2CCCC(C(=O)c3ccc(OC)cc3OC)C2)cc1 (configuration not stated)	D1 antag -31
CC(=O)c1ccc(N2CCN(C(=O)COc3ccc(F)cc3)CC2)c(F)c1	none
COc1ccccc1CNC(=O)c1ccc(CS(=O)(=O)c2ccccc2OC)o1	D1 antag -88.9
O=C(NCc1ccccn1)c1cc2cc(Br)ccc2oc1=O	D1 antag -68
Cc1sc(NC(=O)CSc2nnc(C(C)C)n2C)c(C#N)c1C	none
CCNCc1cc(OCC)c(OCC(=O)NCCc2ccccc2)cc1Cl	D1 antag -40, D1 ag 33
CCOC(=O)c1noc2ncn(CC(=O)Nc3cccc(Cl)c3)c(=O)c12	none (no result: USP2a block, GALK inhibitor, Eya2 inh)
COc1cccc(C(=O)Nc2ccc3nc(SCc4ccc(C)cc4)sc3c2)c1	none (no result: USP2a block, GALK inhibitor, Eya2 inh)
CCOc1ccc(-c2nnc3ccc(SCC(=O)Nc4nc5ccc(C)cc5s4)nn23)cc1	D1 antag -43
Cc1nc(/C(N)=N/OC(=O)c2ccc(Cl)cc2)c(C(F)(F)F)o1	D1 antag -35
COc1ccc(C(=O)C2CCCN(Cc3cn[nH]c3-c3ccc(F)cc3)C2)cc1OC (configuration not stated)	none
CC1CN(C(=O)Nc2ccc(C(=O)NCc3cccc(F)c3)cc2)c2ccccc2S1 (configuration not stated)	D1 antag -43.0 (no result: USP2a block, GALK inhibitor, Eya2 inh)
Cc1cccc(C(=O)NCC(=O)N2CCN(S(=O)(=O)c3ccccc3)CC2)c1	none (no result: GALK inhibitor)
CCN(CC)C(=O)c1sc(NC(=O)c2ccc3c(c2)OCO3)c(C#N)c1C	none
CCOc1ccc(S(=O)(=O)NC2CCCCCC2)cc1	none
CCCOc1ccc(C(=O)c2nc3c(n2O)CCCC3)cc1	D1 antag -31.5
N#Cc1nc(COc2ccc(-c3ccccc3)cc2)oc1NCCCN1CCOCC1	none
O=C(NNC(=O)c1cc(-c2ccc(Cl)cc2Cl)nc2ccccc12)Nc1ccccc1	none (no result: GALK inhibitor)
C/C(=N\Nc1ncnc2sc(C)c(C)c12)c1ccccn1	D1 ag 281
Clc1cccc(-c2ccc3ncnc(NCc4cccs4)c3c2)c1	none (no result: GALK inhibitor)
CCNC(=O)c1c(NC(=O)c2nc(S(=O)(=O)CC)ncc2Cl)sc2c1CCCC2	D1 antag -55 (no result: USP2a block, GALK inhibitor, Eya2 inh)
Cc1ccc(OCC(=O)Nc2ccc3c(c2)nc(CCNC(=O)c2ccco2)n3C)cc1	none (no result: USP2a block, GALK inhibitor, Eya2 inh)
O=C(CN1CCCCCCC1)N/N=C/c1ccc(F)cc1F	D1 antag -32
CNS(=O)(=O)c1ccc2ccccc2c1	none
COc1ccc(N(CC(=O)Nc2ccc(C)c(C)c2)S(=O)(=O)c2c(C)noc2C)cc1	D1 antag -42
Cc1ccccc1Cn1c(C)c(CNCCCc2ccccc2)c(C(=O)O)c1C	none (no result: USP2a block, GALK inhibitor, Eya2 inh)
OC(CNCc1ccccc1)Cn1ccc2ccccc21 (configuration not stated)	none
FC(F)(F)C1=Nc2cccc3cccc(c23)N1	USP2a block 10µM (no result: GALK inhibitor)
COc1ccccc1-c1noc(-c2ccc(NCCc3ccccc3)c([N+](=O)[O-])c2)n1	none (no result: USP2a block, GALK inhibitor, Eya2 inh)
O=C1CC(c2ccsc2)Sc2ccccc2N1 (configuration not stated)	D1 antag -32
Cn1c(=O)c2cc(C(=O)NCCCN3CCN(c4cccc(Cl)c4)CC3)sc2c2ccccc21	D1 antag -45 (no result: USP2a block, GALK inhibitor, Eya2 inh)
Cc1ccc(-c2nnc(Nc3ccc(O)cc3)c3ccccc23)cc1S(=O)(=O)N1CCN(C)CC1	none (no result: USP2a block, GALK inhibitor, Eya2 inh)
O=C(CCc1ccccc1)NC(NC(=S)Nc1ccc(Cl)cc1)C(Cl)(Cl)Cl (configuration not stated)	D1 antag -36
COc1ccccc1C(=O)Nc1cccc(OCc2cc(=O)n3ccccc3n2)c1	none (no result: USP2a block, GALK inhibitor, Eya2 inh)
Cc1csc2c(NC3CCN(Cc4ccccc4)CC3)ncnc12	D1 antag -37 (no result: GALK inhibitor)
O=C(NNC(=O)c1ccc(Cl)cc1Cl)Nc1ccccc1	D1 antag -37.8
Cc1c(C(=O)OCC(=O)N2C(C)CCCC2C)oc2ccccc12 (configuration not stated)	none
COc1cc(OC)c(NC(=O)c2cn(C3CCCC3)c(=O)c3c2c2ccccc2n3C)cc1Cl	none (no result: USP2a block, GALK inhibitor, Eya2 inh)
Cc1c(C(=O)Nc2c(F)cccc2F)sc2ncn(Cc3ccccc3F)c(=O)c12	none (no result: USP2a block, GALK inhibitor, Eya2 inh)
COC(=O)CC1Oc2ccccc2-n2cc(-c3ccc(Cl)cc3)nc21 (configuration not stated)	none (no result: USP2a block, GALK inhibitor, Eya2 inh)
O=C(NCCc1ccccc1)c1ccccc1F	D1 antag -36
O=C(CCN1C(=O)c2ccccc2S1(=O)=O)Nc1ccc(Cl)cc1	D1 antag -51.8
CC(=O)Nc1c(C(=O)Nc2cccc(C)c2)nnn1-c1ccc(C)cc1	D1 antag -34 (no result: USP2a block, GALK inhibitor, Eya2 inh)
COc1ccc(OCC(=O)NCCNC(=O)c2cccnc2)cc1	USP2a block inconclusive, D1 antag -32 (no result: D1 potentiator)
O=C(O)c1cc(-c2ccc(/C=c3\sc4nc5ccc(Br)cc5n4c3=O)o2)ccc1Cl	D1 ag 36
Cc1ccc(C2Nc3ccccc3-n3c(-c4ccccc4)c4c(=O)n(C)c(=O)n(C)c4c32)o1 (configuration not stated)	none (no result: USP2a block, GALK inhibitor, Eya2 inh)
CCc1c(C)c2ccc(O)c(CN3CCN(c4ccc(OC)cc4)CC3)c2oc1=O	none (no result: USP2a block, GALK inhibitor, Eya2 inh)
COc1ccc(Cl)cc1NC(=O)c1nn(C)c2c1CS(=O)(=O)c1ccccc1-2	none (no result: USP2a block, GALK inhibitor, Eya2 inh)
Cc1ccc(S(=O)(=O)Oc2ccc(/C=C3/C(=N)N4C(=NC3=O)SN=C4S(C)(=O)=O)cc2)cc1	GALK inhibitor inconclusive
Nc1nc(N2CCN(C/C=C/c3ccccc3)CC2)nc2ccccc12	D1 antag -50, D1 ag 40
COc1ccc(F)cc1C(=O)C1CCCN(C(=O)c2ocnc2C)C1 (configuration not stated)	D1 antag -32
Cn1c2cc(Br)sc2c2cnn(Cc3c(F)cccc3F)c(=O)c21	none (no result: GALK inhibitor)
O=c1cc(CN2CCC(Cc3ccccc3)CC2)nc2sccn12	none
COc1cc(/C=C(/C(=O)O)c2ccc(-c3ccccc3)cc2)cc(OC)c1OC	D1 antag -42
